We go through 40 molecules from PubChem BioAssay (NCI).

About 83,000 compounds went through this panel and 20% of them were active in at least one assay; those are over-represented in the sample as a whole.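 Activity criterion: percent growth below 10, measured after cells in 96-well plates were exposed to a single compound concentration for 48 hours.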 Values without a mark were called inactive. Active and inactive are the calls of the source. *1 amine or outer side, *2 acyl side, *3 side chain or, on linkers, in order; H or OH if unused. Where a SMILES comes first, the peptide text is derived from it. [ ]: non-standard residue; d: D form. The star is where a group is joined. ξ: configuration not given here. X5 = CCC(=O)CC1CC(C)CC(C(=O)[*:2])N1[*:1]; X4 = CCCCCCCCC(C)C(=O)*; ξD = NC(CC(=O)O)C(=O)O; Aib = CC(C)(N)C(=O)O; X6 = CC(CN(C)CCO)N*

For this experiment, the system named is HOP-92 NSCLC. The experiment in a line: NCI-60 one-dose screen, 48 h (100 = growth as untreated, 0 = no growth, -100 = all killed). As to conditions: 10 µM unless noted. As for the experimental part: Growth inhibition of the HOP-92 human Non-Small Cell Lung tumor cell line is measured as a screen for anti-cancer activity. Cells are grown in 96 well plates and exposed to the test compound for 48 hours. Compounds are tested at a single concentration, which is 10^-5 M for most compounds. The reported endpoint is percent growth (GI% or GIPRCNT), where numbers from 0 - 100% represent growth inhibition, and numbers from -100% - 0 represent cell death. For example, a value of 40 represents 60% growth inhibition. A value of 0 means no net growth occurred over the course of the experiment. A value of -40 indicates 40% of cells at the beginning of the experiment died by the end of the experiment. A value of -100 means all cells are dead at the end of the experiment.
NCI-60 Human Tumor Cell Lines Screen was performed using the standard one-dose NCI protocol, which is described in more detail at https://dtp.cancer.gov/discovery_development/nci-60/default.htm.
Compounds with GIPRCNT values below 10 were considered active. Activity score was based on GIPRCNT using the following formula: […]
Score is 0 for GIPRCNT values of 100 or above, 50 for GIPRCNT values of 0, and 100 for GIPRCNT values of -100.
As for `Clc1ccc(-n2ncc3c(NCCCN4CCOCC4)ncnc32)cc1`, the growth is 71.3%.

Turning to `CC(C)c1ccc(Nc2n[nH]c(=S)s2)cc1`, the growth was 82.6%.

On to `Cn1ccc(=Nc2ccc(NC(=O)c3ccc(N=c4ccn(C)c5ccc([N+](=O)[O-])cc45)cc3)cc2)cc1`, for which the growth is 70.9%.

Consider `CC1=CC(=NC(=O)CBr)C=C/C1=N\S(=O)(=O)c1ccccc1`, for which the growth is 52.9%.

Take `NC(=S)N/N=C/c1ncccc1O`: the growth is 2.7% (active).

Consider `Cc1ccc(N2C(=O)C=CC2=O)cc1`, for which the growth was 82.9%.

As for `NCC(=O)NC(CC(=O)O)C(=O)O` (stereo not given) (H-Gly-[ξD]-OH), the growth is 100%.

Take `Cc1cc(=O)oc2cc(O)cc(O)c12`: the growth is 100%.

`O/N=C1\c2ccccc2-c2ccc(F)cc21`: the growth is 94.7%.

For `CC1(C)OCC(COC(c2ccccc2)(c2ccccc2)c2ccccc2)O1` (stereo not given), the growth was 89.4%.

In the case of `CC(O)C(O)C(O)C(O)C(O)C(=O)NNc1ccccc1` (stereo not given), the growth was 95.2%.

As to `O=C(c1ccccc1)C(O)C(Br)(CBr)c1ccccc1` (stereo not given), the growth is 47.2%.

Regarding `O=C1c2ccccc2C(=O)c2c(O)c(Cl)cc(O)c21`, the growth is 87.7%.

For `CN(C)c1ccc(/C=C/c2ccnc3ccccc23)cc1`, the growth is 27.2%.

On to `Oc1ccc2ccccc2c1N=Nc1nccs1`, for which the growth was 46.9%.

For the molecule `Cc1onc(-c2ccccc2)c1C(=O)N/N=C/c1cc(Cl)cc(Cl)c1O`, the growth is 49.3%.

For the molecule `COc1ccc(/C=C2/C(=O)ON=C2C)cc1`, the growth was 93.6%.

As for `C(=N\Nc1ccc2ccccc2n1)/c1ccccn1`, the growth is 42.2%.

On to `CCSc1nc2ccccc2o1`, for which the growth is 81.8%.

As to `O=C1Nc2ccc(Br)cc2C1=O`, the growth was 103%.

For the molecule `O=C(Cc1nc2cc(Cl)c(Cl)cc2nc1CC(=O)c1cccnc1)c1cccnc1`, the growth was 78%.

With `CCCCCC/C=C1\CCC(CN2CCCC2)C1=O` (stereo not given), the growth was 90.5%.

Turning to `C/C(=N\NC(=S)N1CC2CCC(CC2)C1)c1ccccn1`, the growth is 34.1%.

As for `CCN1CCCC(Nc2cc(C)nc(/N=C(/N)Nc3ccc(Cl)c(Cl)c3)n2)C1` (stereo not given), the growth is -68.4% (active).

Regarding `CCCCCCCCCCCC[n+]1ccc(CCCCCCCCC)cc1`, the growth is -55.5% (active).

As for `Oc1ccc(Br)cc1Sc1cc(Br)ccc1O`, the growth is 22.1%.

As for `Oc1ccc(Cl)cc1C(c1cc(Cl)ccc1O)C(Cl)(Cl)Cl`, the growth was -25.3% (active).

As for `Cc1cc(C(=O)c2ccc(Cl)cc2)ccc1O`, the growth is 104%.

`CCCCCCCCC(C)C(=O)N1CCCC1C(=O)N1C(CC(=O)CC)CC(C)CC1C(=O)NC(C)C(=O)NC(C)(C)C(=O)NC(C)(C)C(=O)NC(C(=O)NC(C)C(=O)NC(C)(C)C(=O)NC(C)(C)C(=O)NC(C)CN(C)CCO)C(C)CC` (stereo not given) (X4-P[X5]A[Aib][Aib]IA[Aib][Aib]-X6; configuration not given here): the growth is -23.8% (active).

In the case of `O=C(/C=C/C(Cl)(Cl)Cl)Nc1ccc(Cl)cc1`, the growth was 82.1%.

For the molecule `CCCCCCCCc1cc(Cl)c(O)c(Cl)c1`, the growth was 99.5%.

`O=C(c1ccccc1)N(CCCl)C(=O)N(CCCl)C(=O)c1ccccc1`: the growth was 62.3%.

As to `Cc1oc2c(C)c3oc(=O)cc(C)c3cc2c1CCl`, the growth is 58.5%.

In the case of `CN(C)c1ccc(C(C#N)(c2ccccc2)c2ccc(N(C)C)cc2)cc1`, the growth was 54.6%.

For the molecule `CCCCCCCCCCCCSC(=N)N`, the growth was -22.4% (active).

For `C[n+]1ccccc1C[n+]1ccccc1`, the growth is 101%.

For the molecule `S=C1SCN(Cc2cccs2)CN1Cc1cccs1`, the growth was 79.9%.

As to `CC(=O)N1CC(=O)NC1=S`, the growth is 102%.

In the case of `CC1CC(C)(C)OB(OC(C)CC(C)(C)OB2OC(C)CC(C)(C)O2)O1` (stereo not given), the growth was 101%.

Regarding `O=C(C[P+](c1ccccc1)(c1ccccc1)c1ccccc1)c1ccccc1`, the growth is 55.9%.
